RORgamma inh: inhibitors of mouse ROR gamma transcriptional activity; P51450; Drosophila S2 Gal4-RORgamma UAS-luciferase reporter, 20 h; Potency, µM (top dose mostly 53.6 µM), for the others: at the highest dose activity change, negative = inhibition, most hits filed as inhibitors; 310,000 compounds, 5.4% hits; further: potency means the concentration at half of the fitted maximal effect; on the % scale 0 is the no-effect control and ±100 the full control effect; nearly all actives have a fitted effect of over 60% in size
Target sequence (P51450 whole entry, looked up, the tested form may be a part): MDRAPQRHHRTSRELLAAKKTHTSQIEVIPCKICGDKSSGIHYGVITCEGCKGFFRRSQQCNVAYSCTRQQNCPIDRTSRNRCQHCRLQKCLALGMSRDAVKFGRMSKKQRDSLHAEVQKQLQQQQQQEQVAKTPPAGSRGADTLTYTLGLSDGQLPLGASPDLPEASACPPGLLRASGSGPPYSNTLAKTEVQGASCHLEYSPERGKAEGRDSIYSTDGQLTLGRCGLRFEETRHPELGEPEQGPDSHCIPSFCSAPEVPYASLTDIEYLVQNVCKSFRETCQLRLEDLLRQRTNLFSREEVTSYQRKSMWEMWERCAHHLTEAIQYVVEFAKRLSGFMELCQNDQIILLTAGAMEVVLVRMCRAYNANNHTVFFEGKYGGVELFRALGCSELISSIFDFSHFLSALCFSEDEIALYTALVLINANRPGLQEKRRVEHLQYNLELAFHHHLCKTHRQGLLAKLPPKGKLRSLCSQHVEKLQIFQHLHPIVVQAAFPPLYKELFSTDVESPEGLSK
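ROR gamma transcriptional activity was tracked as Gal4-UAS luciferase output in stably transfected Drosophila Schneider cells, with compound added 1 hr before 700 uM copper sulfate induction and a 20 hr ambient-temperature incubation.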
VP16 counter: Gal4-VP16 reporter inhibition counter-screen; Drosophila S2 Gal4-VP16 UAS-luciferase, luminescence, 20 h; Potency, µM (doses to about 53.6 µM), without a hit: at the top dose activity, negative = inhibition, actives largely listed as inhibitors; 310,000 compounds, 3.5% hits; AID 2546;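 further: Gal4-VP16 expression switched on by copper sulfate through the metallothionein promoter; potency means the concentration at half of the fitted maximal effect; on the % scale 0 is the no-effect control and ±100 the full control effect; nearly all actives have a fitted effect of over 50% in size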
Six1-Eya2 inh: inhibitors of human Six1/Eya2 interaction; activity change, % (no concentration beside the values); AlphaScreen GST-Six1/His-Eya2 binding, biochemical; active compounds read low; 360,000 compounds, 0.56% hits; AID 651725; Q15475+O00167; in the data active means activity change below about -65%; inconclusive means mostly about -30% to -63%; further: on the % scale 0 is the no-effect control and ±100 the full control effect
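Six1/Eya2 binding was read as AlphaScreen signal after compounds were pinned into GST-Six1 plus His-tagged Eya2 (5X stock 250/500 nM) in pH 8.0 Tris/NaCl/TCEP buffer, beads added, then incubated 1 h, 37 C, dark.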
p53 reactivator: restores transcriptional activity of mutant p53. H1299 p53-A138V BP100-luciferase reporter, luminescence, 24 h. AID 504706. 320,000 compounds, 0.063% hits. Potency, µM (series often up to 92.2 µM), without a hit: at the highest dose activity change, positive = activation, actives largely listed as activators; further: potency means the concentration at half of the fitted maximal effect; % of control where 0% means no effect; nearly all actives have a fitted effect of over 45% in size
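H1299 (p53-null), stable ts p53-A138V + BP100-Luc; 1000 cells/well, Opti-MEM/10% FBS; cpd 4 pt, 1:5; 24 h, 37 deg C, 5% CO2; detection reagent 10 min RT; luminescence.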
CtBP-E1A blk: inhibitors of CtBP/E1A interaction; 340,000 compounds, 0.49% hits; AlphaScreen GST-E1A/His-CtBP binding, 1536-well; active compounds read low; activity change, % (concentration not given with the values); in the data active means activity change below about -65%; inconclusive means mostly about -30% to -63%; further: on the % scale 0 is the no-effect control and ±100 the full control effect
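Steps: dispense buffer (Tris pH 8.0, NaCl 300 mM, TCEP 1 mM, BSA, Tween 20); add 5X protein mix (GST-E1A, His-CtBP, 125 nM each); pin 23 nL compound; 2 h at 37 °C, dark; add 5X beads (50 ug/mL); 1 h; read.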
An asterisk follows results filed as active; ? = inconclusive; / = no result shown; ! = not active in a repeat; [ ] = another dose, or the depositor's remark. Hits are enriched below; roughly 5.4% of the tested compounds scored in any of these assays. Unless noted, the call rests on the fitted dose curve; in most records, active means well fitted curve in the direction sought with a large enough effect; inconclusive means small, poorly fitted or top-dose-only effect, or another doubt; inactive means no such curve, though single readings can be large; an effect the other way counts as inactive or inconclusive.

SMILES	RORgamma inh	VP16 counter	Six1-Eya2 inh	p53 reactivator	CtBP-E1A blk
COc1cccc(/C=N/Nc2nc3ccccc3[nH]2)c1O	0.71µM*	2.2µM*	-8	15%	/
Cc1ccc(C(C)(C)C)c(SCC(=O)Nc2nnc(C)s2)c1	7.1µM*	-17%	5	10%	-18
Cc1ccc(OCC(=O)Nc2ccc([N+](=O)[O-])cc2)cc1	1%	-12%	2	-12%	6
Cc1ccccc1NC(=O)c1nnn(-c2ccc3c(c2)OCCO3)c1N	0.63µM*	?	-4	?	0
CC(C)(C)c1ccc(OC(=O)Nc2ccc(O)c(C(=O)O)c2)cc1	?	1.3µM*	-7	-10%	/
CCOC(=O)c1sc(NC(=O)CSc2nc(C)cc(C)n2)c(C#N)c1C	-2%	-1%	19	0%	34
O=C(c1ccc([N+](=O)[O-])cc1)N1CCOCC1	/	/	2	/	2
Cc1cc(C)n(CCC(=O)N/N=C/c2ccc(Br)c([N+](=O)[O-])c2)n1	43%	6%	-15	6%	-4
COc1cccc(Cn2c(=O)c(C)nc3cnc(N4CCN(C)CC4)nc32)c1	-16%	3%	/	/	/
O=C(OC(c1ccc(NS(=O)(=O)c2ccccc2)cc1)(C(F)(F)F)C(F)(F)F)c1ccccc1	14µM*	?	-1	?	3
CCNc1ncc2nc(-c3cccc(C#N)c3)c(=O)n(CCC#N)c2n1	2%	-9%	/	/	/
COc1ccc(NS(=O)(=O)c2cccs2)cc1S(=O)(=O)N1CCOCC1	-3%	12%	6	-1%	-13
O=[N+]([O-])c1ccccc1/C=C/C=N/N1CCCCC1	-7%	20%	-68*	?	?
COc1ccc2cc(C(=O)C3CCCN(Cc4cccc(C)n4)C3)ccc2c1 (configuration not stated)	2µM*	13µM*	-3	-2%	-2
CCc1ccccc1NC(=S)N(Cc1ccco1)C(C)c1cccs1 (configuration not stated)	11µM*	-7%[10 µM]	-5	0%	2
Cc1ccc(Nc2nc(N/N=C/c3c[nH]c4ccccc34)nc(N3CCOCC3)n2)cc1	11µM*	?	-21	?	-15
COc1ccc(/C=N/Nc2cc(C)nc3ccc(Br)cc23)cc1	13µM*	?	-6	-16%	-13
c1ccc2c(c1)Cc1cc3cc4c(cc3nc1-2)OCO4	2.2µM*	2.2µM*	/	/	/
CCOC(=O)c1cnc(-n2nc(C)cc2C)nc1N(C)C	1.1µM*	4.5µM*	-20	?	?
Cc1ccc(C(=O)N/N=C\c2ccccc2[N+](=O)[O-])cn1	10µM*	?	0	19%	8
COc1ccc2c(c1)CC/C(=C\Nc1ccc3c(c1)OCO3)C2=O	?	3%	-10	18%	2
O=C(COC(=O)Cn1nnc2ccccc21)Nc1ccccc1Br	15%	-17%	-3	-1%	6
O=C(C1CCN(S(=O)(=O)c2c(Cl)cccc2Cl)CC1)N1CCCCCCC1	/	/	4	0%	-10
O=C(/C=C\Nc1ccccc1Br)c1ccc2c(c1)OCO2	5µM*	?	-13	?	-4
Cc1ccc(NC(=O)C2(c3ccccc3)CCCC2)nc1	/	/	8	/	10
SMILES	RORgamma inh	VP16 counter	Six1-Eya2 inh	p53 reactivator	CtBP-E1A blk
CC(C)(C)C(=O)NC(=S)Nc1ccccc1C(=O)Nc1ccccc1	-40%	-12%	3	-4%	11
CCOC(=O)N1CCN(C(=O)c2cc(COc3ccc4ncccc4c3)on2)CC1	?	7.1µM*	-11	2%	-4
Nc1cccc2c1C(=O)N(C(=O)c1ccco1)C2=O	7%	2%	10	2%	6
O=C(Nc1ccc(N2CCOCC2)cc1)c1cnsn1	2µM*	1.8µM*	6	-10%	/
O=C(NCCCN1CCOCC1)c1cn(-c2ccccc2)nc1-c1ccc(Br)cc1	/	/	2	-1%	22
CC(C)N(C(=S)NCc1ccccc1)C(C)C	7.1µM*	11µM*	-1	0%	/
C=CCn1c(-c2cc(-c3ccc(C)cc3)nc3ccccc23)n[nH]c1=S	0.89µM*	10µM*	-3	14%	-10
CC(C)=C1CCC(C)CC1=O (configuration not stated)	7%	2%	/	/	/
CN(C)CCNS(=O)(=O)c1ccc(N2CCc3ccccc32)c([N+](=O)[O-])c1	0%	-15%	?	3%	?
CCCC(=O)NC(c1cccs1)c1cc(Cl)c2cccnc2c1O (configuration not stated)	0.4µM*	0.5µM*	?	?	-71*
Cc1cccc(C(=O)NNC(=O)/C=C/C(=O)O)c1	14µM*	-10%	0	?	/
COc1ccc(NC(=S)NC2CCCCC2)c(OC)c1	3.2µM*	?	-12	-4%	0
C=CCC1(CC=C)CCCN1C(=O)c1cc(COc2cccc(C(F)(F)F)c2)on1	-29%	13µM*	39	7%	31
CN(C)C(=S)Nc1cccc(C(F)(F)F)c1	-37%	4%	3	-4%	-3
NC(c1csc(Nc2cc(NCCCO)ncn2)n1)c1ccccc1Cl (configuration not stated)	/	/	-89*	/	-89*
CC(=O)N1CCOc2ccc(S(=O)(=O)NC(C)c3ccccc3)cc21 (configuration not stated)	-1%	-2%	6	0%	-5
CCN(CC)c1ccc(/C=N/NC(=O)CNC(=O)C2COc3ccccc3O2)c(O)c1 (configuration not stated)	2.8µM*	2.8µM*	-70*	18µM*	?
COc1ccc(-c2noc(C3CCCN(C(=O)c4ccc(F)cc4)C3)n2)cc1 (configuration not stated)	?	-2%	-3	/	-2
O=C(/C=C/c1cccc(O)c1)c1cccnc1	8.9µM*	?	7	-8%	3
CC(C)NC(=S)Nc1ccc(Oc2ccccc2)cc1	?	-17%	-9	17%	-2
O=C(c1csnn1)N1CCC2(CC1)CCN(c1ccncc1)CC2	0%	2%	/	/	/
Cc1cc(NC(=O)c2cccs2)n(-c2nc3ccccc3[nH]2)n1	13%	-9%	-14	18%	-4
CC(=O)c1sc(NC(=O)CCS(=O)(=O)c2ccc(F)cc2)nc1C	/	/	10	/	-7
CCCCCCCCCCOC(=O)Cn1c(COc2ccccc2OC)[n+](C)c2ccccc21	?	4.5µM*	-7	-19%	-21
CC[C@@H](c1ccccc1)n1c(=O)n2n(c1=O)[C@H]1[C@H](O)[C@H]3O[C@H]3C(=O)[C@H]1CC2	3%[10 µM]	-4%[10 µM]	/	/	/
C/C(=N\NC(=O)c1ccc(Cl)c(Cl)c1)c1ccccn1	0.089µM*	0.0028µM*	?	?	?

From PubChem BioAssay
